Data from PubChem BioAssay.
“And” between values parts separate entries of the source, which are not always exact repeats. Equal values may be shown once.

Tests used:
[1] = system: Botulinum neurotoxin type F light chain protease (Clostridium botulinum); test: Clostridium botulinum type F light chain protease inhibitors, microsphere substrate cleavage, validation (AID 588459); settings: multiplex microsphere protease substrate cleavage assay, flow cytometry; at 10 µM; stronger effect = higher value
[2] = biological target: Botulinum neurotoxin type A (Clostridium botulinum) (UniProt P0DPI0); test: BoNT/A light chain protease inhibitors, biochemical, multiplex microsphere flow cytometry, validation set (AID 588460); settings: at 10 µM, stronger effect = higher value
Botulinum neurotoxin type A (Clostridium botulinum), sequence (P0DPI0 whole entry, looked up): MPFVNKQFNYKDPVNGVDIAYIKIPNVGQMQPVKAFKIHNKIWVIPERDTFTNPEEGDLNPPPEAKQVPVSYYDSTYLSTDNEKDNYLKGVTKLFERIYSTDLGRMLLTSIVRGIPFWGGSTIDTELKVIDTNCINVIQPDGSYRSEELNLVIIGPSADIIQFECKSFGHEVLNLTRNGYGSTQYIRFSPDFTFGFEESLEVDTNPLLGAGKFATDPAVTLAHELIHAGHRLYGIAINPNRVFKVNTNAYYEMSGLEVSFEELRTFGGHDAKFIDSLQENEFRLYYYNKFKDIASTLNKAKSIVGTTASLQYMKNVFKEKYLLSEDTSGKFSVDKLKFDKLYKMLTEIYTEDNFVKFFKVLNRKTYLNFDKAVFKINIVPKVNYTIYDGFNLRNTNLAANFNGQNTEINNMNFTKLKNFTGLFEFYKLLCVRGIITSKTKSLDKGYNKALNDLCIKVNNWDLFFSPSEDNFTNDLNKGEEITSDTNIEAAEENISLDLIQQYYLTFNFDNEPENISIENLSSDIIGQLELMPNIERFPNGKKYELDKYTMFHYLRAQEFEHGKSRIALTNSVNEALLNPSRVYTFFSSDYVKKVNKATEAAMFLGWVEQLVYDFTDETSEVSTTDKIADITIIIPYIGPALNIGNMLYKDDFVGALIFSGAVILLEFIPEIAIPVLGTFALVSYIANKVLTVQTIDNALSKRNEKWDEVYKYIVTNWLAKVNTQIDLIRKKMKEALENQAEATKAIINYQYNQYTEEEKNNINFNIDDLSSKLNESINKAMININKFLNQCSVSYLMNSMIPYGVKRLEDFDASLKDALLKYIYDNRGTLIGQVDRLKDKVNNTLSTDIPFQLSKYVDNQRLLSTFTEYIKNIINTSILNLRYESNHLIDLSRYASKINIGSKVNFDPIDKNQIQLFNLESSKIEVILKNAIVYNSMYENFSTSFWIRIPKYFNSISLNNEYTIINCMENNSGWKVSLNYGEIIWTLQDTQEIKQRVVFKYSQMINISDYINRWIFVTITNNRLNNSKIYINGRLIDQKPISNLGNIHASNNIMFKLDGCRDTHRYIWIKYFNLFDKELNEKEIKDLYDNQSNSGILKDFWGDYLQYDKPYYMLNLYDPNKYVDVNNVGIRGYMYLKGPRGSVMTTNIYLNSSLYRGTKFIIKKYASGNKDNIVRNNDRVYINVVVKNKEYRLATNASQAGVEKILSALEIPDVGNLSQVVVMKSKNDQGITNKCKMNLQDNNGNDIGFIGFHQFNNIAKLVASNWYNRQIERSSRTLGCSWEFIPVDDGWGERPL

[3] = biological target: Lethal factor (Bacillus anthracis) (UniProt P15917); test: Bacillus anthracis lethal factor inhibition, microsphere flow cytometry protease assay, validation at 10 µM (AID 588461); settings: multiplex microsphere protease cleavage assay, stronger effect = higher value
Lethal factor (Bacillus anthracis), sequence (P15917 whole entry, looked up): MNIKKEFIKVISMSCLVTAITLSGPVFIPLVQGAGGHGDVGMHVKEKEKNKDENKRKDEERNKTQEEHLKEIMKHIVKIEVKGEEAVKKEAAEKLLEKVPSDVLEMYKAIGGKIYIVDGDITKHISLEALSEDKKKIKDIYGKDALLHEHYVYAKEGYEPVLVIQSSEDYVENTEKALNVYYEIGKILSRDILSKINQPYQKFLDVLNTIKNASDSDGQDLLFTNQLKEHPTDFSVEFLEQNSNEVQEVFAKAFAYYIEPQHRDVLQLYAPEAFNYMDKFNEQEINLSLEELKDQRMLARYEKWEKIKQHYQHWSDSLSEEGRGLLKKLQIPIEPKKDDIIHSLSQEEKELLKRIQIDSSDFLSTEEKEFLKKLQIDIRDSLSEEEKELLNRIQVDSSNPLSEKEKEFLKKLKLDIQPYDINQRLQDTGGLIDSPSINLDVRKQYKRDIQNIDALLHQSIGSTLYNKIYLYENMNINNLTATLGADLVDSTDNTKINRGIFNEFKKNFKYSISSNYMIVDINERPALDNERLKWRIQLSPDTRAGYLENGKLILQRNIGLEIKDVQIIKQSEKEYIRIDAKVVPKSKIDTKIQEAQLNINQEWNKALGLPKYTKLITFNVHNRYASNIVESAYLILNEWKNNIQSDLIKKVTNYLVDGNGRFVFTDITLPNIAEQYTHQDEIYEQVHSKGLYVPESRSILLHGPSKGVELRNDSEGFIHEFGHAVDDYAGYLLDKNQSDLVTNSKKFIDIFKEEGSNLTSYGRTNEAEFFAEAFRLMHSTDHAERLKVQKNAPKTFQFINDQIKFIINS

Measured: inhibition

CC(=O)OC(C)C[N+](C)(C)C (stereo unspecified)
inactive: [1] 0.7% | [2] 0.6% | [3] -5.8%

c1coc(-c2nnc3n2C2(CCCC2)Cc2ccccc2-3)c1
inactive: [1] 2.5% | [2] -1.4% | [3] -5.9%

Cc1ccc(S(=O)(=O)NC(=O)Nc2cc(C)ccc2F)cc1
inactive: [1] 3% | [2] -0.1% | [3] -4.1%

COc1ccc(C(=O)Nc2nc3ccccc3c(=O)[nH]2)cc1
inactive: [1] -3.3% | [2] -2.3% | [3] -0.8%

Cn1c(=O)[nH]c(=O)c2c1ncn2CCN1CCOCC1
inactive: [1] 3.5% | [2] -1.5% | [3] -2.5%

O=C(NCc1ccccc1Cl)NC(=O)c1ccccc1
inactive: [1] -1.4% | [2] 0.8% | [3] 6.8%

CC(C)CN1CCN(Cc2cccn2-c2ccccn2)CC1CCO (stereo unspecified)
inactive: [1] -0.4% | [2] -0.5% | [3] 3.6%

CS(=O)c1ccccc1O (stereo unspecified)
inactive: [1] 1.4% | [2] 0% | [3] -9.2%

CC(CN1c2ccccc2Sc2ccccc21)N(C)C (stereo unspecified)
inactive: [1] -0.2% | [2] -1.5% | [3] -11.5%

COc1ccc(C2CNC(=O)C2)cc1OC1CCCC1 (stereo unspecified)
inactive: [1] 7.8% | [2] -0.3% | [3] 1%

CC(=O)N(CCC1(C(C)C)CCOC(C)(C)C1)Cc1ccco1 (stereo unspecified)
inactive: [1] -2% | [2] -1.4% | [3] 0.2%

Cc1cc(=O)oc(C)c1C(=O)NCCC(C)C
inactive: [1] -1.3% | [2] -0.2% | [3] 4%

COc1cc(C2C(C(C)=O)=C(O)C(=O)N2c2ccc(C)cc2)ccc1O (stereo unspecified)
inactive: [1] -1.4% | [2] 0.2% | [3] 0%

COc1ccc2cc(CCC(C)=O)ccc2c1
inactive: [1] -2.3% | [2] 0.4% | [3] 6.3%

O=c1nc2cccc3c2=c(/c1=C(\O)c1ccccc1)c1ccccc1c3=O
inactive: [1] 3.2% | [2] 0.6% | [3] -0.8%

CCOc1ccccc1OCCOc1ccc(F)cc1
inactive: [1] 0.7% | [2] -1.2% | [3] 6.2%

Cc1[nH]c2ccccc2c1/C=C/c1nc2ccccc2c(=O)n1CCO
inactive: [1] 0% | [2] -0.4% | [3] 0.2%

COc1ccc(C(C)N2CC34C=CC(O3)C(C(=O)OCC(C)C)C4C2=O)cc1 (stereo unspecified)
inactive: [1] -1.9% | [2] -1.2% | [3] 0.2%

COc1cc(C(=O)CCN2CCC(c3ccccc3)C2)cc(OC)c1OC (stereo unspecified)
inactive: [1] 0.2% | [2] 1.9% | [3] 6.6%

O=C(CN1C(=O)C2CCc3[nH]c4ccccc4c3C2C1=O)N1CCCC1 (stereo unspecified)
inactive: [1] 0.5% | [2] 1.1% | [3] 4.3%

COc1cccc(OC2OC3COC(C)(C)OC3C(O)C2NC(C)=O)c1 (stereo unspecified)
inactive: [1] -0.8% | [2] 0.2% | [3] 0.5%

OCCC1CN(Cc2ccccc2-c2ccco2)CCN1C1CCCC1 (stereo unspecified)
inactive: [1] 4.4% | [2] 0.5% | [3] 5.3%

CSCCC(NC(=O)/C(=C/c1ccc2c(c1)OCO2)NC(=O)c1cccc([N+](=O)[O-])c1)C(=O)O (stereo unspecified)
inactive: [1] -1.7% | [2] 0.6% | [3] -9.5%

CCC(=O)c1ccc(O)cc1
inactive: [1] 1.2% | [2] -0.4% | [3] -1.2%

COc1ccc(NC(=O)C2CCCN2C(=O)OC(C)(C)C)cc1 (stereo unspecified)
inactive: [1] 4.1% | [2] 0.9% | [3] -2.4%

O=C(Nc1cccc(Cl)c1)N1CCN2C(=O)c3ccccc3C12c1ccccc1 (stereo unspecified)
inactive: [1] -3.9% | [2] -0.1% | [3] -4.4%

COc1ccccc1/C=C/C(=O)c1c2c(c(C)[nH]c1=O)CCCC2
inactive: [1] -1.3% | [2] 0.5% | [3] -5.8%

O=C(O)c1cc2cc(Cl)cc(Cl)c2oc1=O
inactive: [1] -2.3% | [2] 0.4% | [3] 1.1%

O=C1OC(Nc2ccc3c(c2)OCO3)c2ccccc21 (stereo unspecified)
inactive: [1] 0.9% | [2] -1.8% | [3] -5.7%

COc1ccc(CCNC(=O)c2ccc(Cl)cc2)cc1OC
inactive: [1] 0.6% | [2] -1.4% | [3] -4.6%

CCOC(=O)C1C(=O)OC(C)(C)C1C(C)C(=O)c1ccc(C)cc1 (stereo unspecified)
inactive: [1] 4.4% | [2] 0.5% | [3] 4.6%

COc1cccc(OCC(O)CO)c1 (stereo unspecified)
inactive: [1] -1.4% | [2] -1.1% | [3] -9.1%

CCC(NC(C)C)C(O)c1ccc(O)c(O)c1 (stereo unspecified)
inactive: [1] -5.4% | [2] -0.9% | [3] -4%

COc1cc2nc(N3CCN(C(=O)C4CCCO4)CC3)nc(N)c2cc1OC (stereo unspecified)
inactive: [1] 3.3% and 1.5% | [2] 0% | [3] -5.7% and -7.8%

NC(N)=NC(=O)Cc1c(Cl)cccc1Cl
inactive: [1] -3.3% | [2] -1.8% | [3] -3.1%

O=C(CSCc1ccccc1)NCCCN1CCOCC1
inactive: [1] -2.9% | [2] -0.9% | [3] -8.8%

COC1(C)CC2C(CC1OC(=O)c1cc([N+](=O)[O-])cc([N+](=O)[O-])c1)C2(C)C (stereo unspecified)
inactive: [1] -3.2% | [2] -0.5% | [3] -5.5%

COc1ccc(-c2[nH]ncc2CN(CCO)Cc2cccs2)c(F)c1
inactive: [1] -1.2% | [2] 0.8% | [3] 5.8%

CO[C@H]1C=CO[C@@]2(C)Oc3c(C)c(O)c4c(O)c(c(C=NN5CCN(C)CC5)c(O)c4c3C2=O)NC(=O)C(C)=CC=C[C@H](C)[C@H](O)[C@@H](C)[C@@H](O)[C@@H](C)[C@H](OC(C)=O)[C@@H]1C
inactive: [1] -7.2% | [2] 0.5% | [3] -7.3%

CC(=O)c1cccc(NC(=O)N[C@@H](CC(C)C)C(=O)O)c1
inactive: [1] -0.3% | [2] -1.7% | [3] -2.8%

CN(C)c1ccc(Nc2c3c4c(cccc4n(C)c2=O)C(=O)c2ccccc2-3)cc1
inactive: [1] -13.5% | [2] -3.2% | [3] -18.1%

O=C(OCC1OC2OC3(CCCCC3)OC2C2OC3(CCCCC3)OC12)c1ccccc1 (stereo unspecified)
inactive: [1] -3.1% | [2] 2.6% | [3] -2.2%

CN(C)C(=O)C(CCN1CCC(O)(c2ccc(Cl)cc2)CC1)(c1ccccc1)c1ccccc1
inactive: [1] -1.4% | [2] -1.4% | [3] 7.3%

CC(C)[C@H](NC(=O)[C@@H]1CSCN1C(=O)OC(C)(C)C)C(=O)NCC1CCC(C(=O)O)CC1 (stereo partly specified)
inactive: [1] -1.3% | [2] -1.5% | [3] -2.2%

COc1cccc(OC)c1C(=O)NCCSC1CCCCC1
inactive: [1] 1.4% | [2] 0% | [3] 5.6%

COc1ccc2cc(C(=O)Nc3ccc(S(N)(=O)=O)cc3)sc(=O)c2c1OC
inactive: [1] 4.2% | [2] 0.6% | [3] 1.5%

COc1cc2c3c(c1)C(C)CC(C)(C)N3C(=O)C2=O (stereo unspecified)
inactive: [1] -6.7% | [2] -1.3% | [3] -5.6%

CCn1c2ccccc2c2cc(CC(N)=O)ccc21
inactive: [1] -5.5% | [2] -0.6% | [3] -0.1%

CCOC(=O)C(NC(=O)CCC(=O)Nc1ccc(S(N)(=O)=O)cc1)C(O)c1ccccc1 (stereo unspecified)
inactive: [1] -0.5% | [2] -1% | [3] 5.9%

O=C(/C=C/c1c[nH]c2ccccc12)c1cccc2ccccc12
inactive: [1] 5.1% | [2] 2.4% | [3] -6.2%

CCOC(=O)C1CCCN(Cc2nc(Cc3cccc(F)c3)no2)C1 (stereo unspecified)
inactive: [1] 0.1% | [2] -0.4% | [3] 0.6%

CC(C)COC(=O)C1C(=O)CC(C)(O)C(C(=O)OCC(C)C)C1c1cccnc1 (stereo unspecified)
inactive: [1] 2.5% | [2] 0.6% | [3] 3.5%

C[N+]12CCC(CC1)C(OC(=O)C(O)(c1ccccc1)c1ccccc1)C2 (stereo unspecified)
inactive: [1] 1% | [2] 0.1% | [3] -0.4%

COc1cccc(C2CC(=O)C3=C(C2)Nc2ccccc2N(C(=O)CCC(=O)O)C3c2ccc(F)cc2)c1 (stereo unspecified)
inactive: [1] 1.3% | [2] 0.4% | [3] 5.1%

COc1ccc(/C=C/C(=O)NC(=S)NN2CCCCC2c2cccnc2)cc1 (stereo unspecified)
inactive: [1] 3.7% | [2] 1.8% | [3] -3.5%

CCCCC(=O)O[C@H]1CC[C@H]2[C@@H]3CCc4cc(O)ccc4[C@H]3CC[C@]12C
inactive: [1] 0.5% | [2] 0.1% | [3] -1.7%

COc1ccc(-c2nnc(-c3cc4c(ccc5ccccc54)oc3=O)o2)cc1
inactive: [1] -0.8% | [2] 0.4% | [3] -1.7%

COc1ccc(-c2nc(NC(C)=O)sc2-c2ccc(OC)cc2)cc1
inactive: [1] 3% | [2] 1% | [3] 2.3%

C[N+](C)(C)CCCCCCCCCC[N+](C)(C)C
inactive: [1] -0.3% | [2] -0.8% | [3] -5.3%

COc1ccc(C=NCC2COc3ccccc3O2)cc1OC (stereo unspecified)
inactive: [1] -0.8% | [2] -3.3% | [3] -3.2%

CC1CCN(CCOCCOc2ccccc2Br)CC1
inactive: [1] 1.2% | [2] 0.3% | [3] 3.9%

N/C(Cc1ccc(Cl)cc1Cl)=N\OC(=O)c1ccc(Br)o1
inactive: [1] -0.8% | [2] -2.5% | [3] -7.4%
